Measured values published in PubChem BioAssay (NCI).
About 83,000 compounds went through this panel and 20% of them were active in at least one assay; those are over-represented in the sample as a whole.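 The endpoint reported here, percent growth, reads 100 for growth as untreated, 0 for no net growth and -100 for all cells dead.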 Values without a mark were called inactive. Calls of active or inactive are those of the source. How the source made its calls: active means growth percent below 10; inactive means the rest.

Experiments:
Experiment in all cases: NCI-60 one-dose screen, 48 h (100 = growth as untreated, 0 = no growth, -100 = all killed)
Conditions in all cases: 10 µM unless noted
NCI-H23 lung = system: NCI-H23 lung
NCI-H226 lung = system: NCI-H226 lung
NCI-H322M lung = system: NCI-H322M lung
HOP-62 NSCLC = system: HOP-62 NSCLC
NCI-H460 lung = system: NCI-H460 lung
HOP-92 NSCLC = system: HOP-92 NSCLC
NCI-H522 lung = system: NCI-H522 lung
A549/ATCC NSCLC = system: A549/ATCC NSCLC
786-0 renal = system: 786-0 renal
COLO 205 colon = system: COLO 205 colon
DU-145 prostate = system: DU-145 prostate
K-562 leukemia = system: K-562 leukemia
MALME-3M melanoma = system: MALME-3M melanoma
MDA-MB-231 breast = system: MDA-MB-231 breast
RXF 393 renal = system: RXF 393 renal
SF-268 CNS = system: SF-268 CNS
SF-295 CNS = system: SF-295 CNS
SF-539 CNS = system: SF-539 CNS
UACC-257 melanoma = system: UACC-257 melanoma
M14 melanoma = system: M14 melanoma

| Compound | growth (NCI-H23 lung) [%] | growth (NCI-H226 lung) [%] | growth (NCI-H322M lung) [%] | growth (HOP-62 NSCLC) | growth (NCI-H460 lung) | growth (HOP-92 NSCLC) | growth (NCI-H522 lung) | growth (A549/ATCC NSCLC) [%] | growth (786-0 renal) | growth (COLO 205 colon) | growth (DU-145 prostate) | growth (K-562 leukemia) | growth (MALME-3M melanoma) | growth (MDA-MB-231 breast) | growth (RXF 393 renal) | growth (SF-268 CNS) | growth (SF-295 CNS) | growth (SF-539 CNS) | growth (UACC-257 melanoma) [%] | growth (M14 melanoma) |
| --- | --- | --- | --- | --- | --- | --- | --- | --- | --- | --- | --- | --- | --- | --- | --- | --- | --- | --- | --- | --- |
| C/C(Nc1ccc(Cl)c(Cl)c1)=C1\CCOC1=O | 93.3 | 90.4 | 101 | 80.3% | 92.5% | 75.6% | 58% | 88.6 | 81.7% | 134% | 106% | 86.8% | 109% | 95% | 92.2% | 106% | 86.7% | 98.5% | 98.3 | 81.3% |
| Cn1ccc2c3c(ccc21)CC3=O | 97 | 100 | 116 | 111% | 108% | 114% | 98.4% | 105 | 107% | 119% | 120% | 111% | 121% | 103% | 115% | 110% | 112% | 126% | 114 | 107% |
| COC(=O)c1cc(-c2ccc(S(C)(=O)=O)cc2)[nH]c1N/N=C/c1c(Cl)cccc1Cl | 29.6 | 47.5 | 15.4 | 3.22% (active) | 3.65% (active) | 18.9% | -15.1% (active) | 25.2 | 5.08% (active) | -19.3% (active) | 4.36% (active) | -1.67% (active) | 4.13% (active) | 50.9% | -2.32% (active) | 37.1% | -28.2% (active) | -19.8% (active) | 60.3 | -8.67% (active) |
| C#CCn1cnc2c(Nc3cccc(NC(=O)C=C)c3)ncnc21 | 89.7 | 66.3 | 103 | 75.2% | 80.3% | 68.5% | 79.4% | 63.9 | 61.7% | 84.4% | 86.4% | 72.7% | 78.9% | 80% | 85.2% | 63.4% | 80.5% | 66.8% | 75.6 | 76.6% |
| Cc1ccc(-c2cc(-c3ccc(Cl)cc3)nc(NC(=O)c3cccnc3)n2)cc1 | 96.5 | 98.6 | 98.5 | 114% | 102% | 117% | 93.5% | 105 | 102% | 109% | 106% | 87.6% | 111% | 91.3% | 94.1% | 97.6% | 103% | 106% | 121 | 109% |
| O=C1/C(=C/c2ccc(Cl)cc2)COc2ccc(O)c(O)c21 | 42.3 | 90.6 | 37.5 | -22.7% (active) | 31.1% | -5.33% (active) | -60.9% (active) | 42.9 | -80.8% (active) | 27.7% | 21.4% | 13.1% | 7.38% (active) | -17.8% (active) | 9.7% (active) | -0.809% (active) | 77.1% | -76% (active) | 10.1 | 30.9% |
| Cn1cc(-c2nonc2-c2c[nH]c3ccc(Br)cc23)c2cc(Br)ccc21 | 39.9 | 44.8 | 32.1 | 29.1% | 13.3% | 55.6% | 24.3% | 30.8 | 34.3% | 49.1% | 23.2% | 7.65% (active) | 39.9% | 31.9% | 18.2% | 37.8% | 22.4% | 46% | 66.8 | 42.7% |
| COc1ccc(C(=O)Nc2cccc(C3CC(=O)c4c(cc(OC)c(OC)c4OC)O3)c2)cc1 (stereo not given) | 35.2 | 25 | 37.8 | 14.1% | 4.37% (active) | 34.3% | -37.1% (active) | 28.5 | 13.8% | -5% (active) | 2.98% (active) | 7.66% (active) | 31.4% | 41.9% | -8.37% (active) | 46.6% | 9.55% (active) | -29.7% (active) | 46.2 | -23.9% (active) |
| COc1cc(-c2cc(-c3cccs3)c(C#N)c(N3CCOCC3)n2)cc(OC)c1OC | 101 | 111 | 100 | 134% | 11.1% | 101% | 80.3% | 83.6 | 37.7% | 56.4% | 98.7% | 10.9% | 116% | 65.4% | 40.6% | 113% | 62% | 58.9% | 20.7 | 44.6% |
| CCN(CC)C(=S)SC(SC(=S)N(CC)CC)C(=O)c1nnn(-c2ccc([N+](=O)[O-])cc2)c1C | 98.4 | 104 | 98.5 | 97.3% | 73.9% | 89.5% | 79.5% | 95.9 | 94.2% | 95.2% | 104% | 81% | 94.3% | 95.1% | 114% | 92.9% | 100% | 98.3% | 101 | 96.9% |
| CC1=C(C(=O)OC(C)C)C(c2ccc3c(c2)OCO3)NC(=S)N1 (stereo not given) | 99.2 | 84.1 | 108 | 119% | 110% | 96.6% | 86.4% | 104 | 104% | 123% | 109% | 107% | 95.9% | 101% | 106% | 103% | 95.8% | 98.9% | 100 | 99% |
| COc1ccc(OC)c(-c2c(C#N)c(-c3cccs3)nc3c2c(-c2ccccc2)nn3-c2ccccc2)c1 | 105 | 102 | 110 | 105% | 101% | 106% | 87.8% | 101 | 103% | 110% | 111% | 106% | 106% | 105% | 109% | 97.4% | 101% | 93.5% | 105 | 105% |
| Cc1cccnc1NC(=S)Nc1ncccc1C | 99.2 | 100 | 107 | 109% | 107% | 109% | 88.9% | 110 | 90.1% | 116% | 113% | 65.3% | 113% | 112% | 92.3% | 108% | 81.2% | 107% | 116 | 102% |
| O=C(/C=C/c1ccccc1)c1cccc(OCCCOc2cccc(C(=O)/C=C/c3ccccc3)c2)c1 | 95.5 | 108 | 105 | 116% | 101% | 101% | 90.3% | 87.2 | 92.9% | 94.1% | 100% | 46.4% | 107% | 97.4% | 94.9% | 104% | 94.2% | 107% | 96.4 | 95% |
